Measurements as given in PubChem BioAssay (EPA / NIEHS).
Calls of active or inactive are those of the source. Rule for the calls: active = hit-call score of the fitted dose curve at least 0.9, where 1 is the maximum; inactive = score below 0.9.

Legend:
Conditions in all cases: mRNA level, 48 h; actives raise or lower the signal
[1] = read-out: Nuclear factor NF-kappa-B p105 subunit (Homo sapiens) (UniProt P19838); assay: LTEA_HepaRG_NFKB1: Life Technologies and Expression Analysis (LTEA) Assay for Nuclear Factor Kappa B Subunit 1 (NFKB1) using HepaRG (AID 2283521);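 for outcome: TaqMan qRT-PCR transcript normalised to ACTB GAPDH and POLR2A housekeeping genes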
Method in brief: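 HepaRG, 48 h exposure; 8-pt half-log series from 100 uM in 0.5% DMSO; duplicates. Readout: NFKB1 mRNA by qRT-PCR (Fluidigm arrays), housekeeping-normalized. Gain/loss fit vs DMSO baseline.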

[2] = read-out: Protein phosphatase 2A (PPP2R4), PTPA (gene 5524); assay: LTEA_HepaRG_PPP2R4: Life Technologies and Expression Analysis (LTEA) Assay for Protein phosphatase 2A (PPP2R4) using HepaRG (AID 2283522)
Method in brief: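 Differentiated HepaRG cells in serum-free induction medium were exposed in duplicate for 48 h to eight concentrations, top 100 uM with half-log dilutions, in 0.5% DMSO. PPP2R4 mRNA was quantified by TaqMan qRT-PCR, normalized to ACTB, GAPDH and POLR2A.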

[3] = read-out: Phosphatase and tensin (PTEN), PTEN (gene 5728); assay: LTEA_HepaRG_PTEN: Life Technologies and Expression Analysis (LTEA) Assay for Phosphatase and tensin (PTEN) using HepaRG (AID 2283523)
Method in brief: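 Differentiated human HepaRG cells, plated 48 h then switched to serum-free induction medium, were exposed in duplicate for 48 h to eight half-log concentrations up to 100 uM in 0.5% DMSO. PTEN mRNA measured by TaqMan qRT-PCR, normalized to ACTB/GAPDH/POLR2A, bidirectional fit versus DMSO.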

[4] = read-out: solute carrier (SLC22A1), SLC22A1 (gene 6580); assay: LTEA_HepaRG_SLC22A1: Life Technologies and Expression Analysis (LTEA) Assay for solute carrier (SLC22A1) using HepaRG (AID 2283524)
Method in brief: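 Human HepaRG cells were plated 48 h, switched to serum-free induction medium, then exposed in duplicate for 48 h to 8-point half-log series from 100 uM in 0.5% DMSO. SLC22A1 mRNA measured by qRT-PCR, normalized to ACTB/GAPDH/POLR2A, fitted bidirectionally versus DMSO.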

[5] = read-out: Pyruvate Dehydrogenase Kinase 4 (PDK4), PDK4 (gene 5166); assay: LTEA_HepaRG_PDK4: Life Technologies and Expression Analysis (LTEA) Assay for Pyruvate Dehydrogenase Kinase 4 (PDK4) using HepaRG (AID 2283525)
Method in brief: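 Differentiated human HepaRG cells, pre-cultured 48 h, were exposed in duplicate for 48 h in serum-free induction medium to eight half-log concentrations up to 100 uM in 0.5% DMSO. PDK4 mRNA was quantified by qRT-PCR, normalized to ACTB, GAPDH and POLR2A, bidirectional fitting versus DMSO.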

[6] = read-out: NAD(P)H dehydrogenase [quinone] 1 (NQO1), NQO1 (gene 1728); assay: LTEA_HepaRG_NQO1: Life Technologies and Expression Analysis (LTEA) Assay for NAD(P)H dehydrogenase [quinone] 1 (NQO1) using HepaRG (AID 2283526)
Method in brief: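 Differentiated HepaRG cells, plated 48 h and then switched to serum-free induction medium, were exposed in duplicate for 48 h to 8-point half-log concentrations up to 100 uM in 0.5% DMSO. mRNA measured by qRT-PCR, normalized to ACTB, GAPDH, POLR2A; bidirectional fit versus DMSO.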

[7] = read-out: Nuclear factor erythroid 2-related factor 2 (Homo sapiens) (UniProt Q16236); assay: LTEA_HepaRG_NFE2L2: Life Technologies and Expression Analysis (LTEA) Assay for Nuclear factor erythroid 2-related factor 2 (NFE2L2) Transcription Factor using HepaRG (AID 2283527);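 for outcome: TaqMan qRT-PCR transcript level normalised to ACTB GAPDH and POLR2A housekeeping genes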
Method in brief: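 Differentiated human HepaRG cells in serum-free induction medium were exposed for 48 h to eight concentrations (top 100 uM, half-log dilutions, 0.5% DMSO), in duplicate. NFE2L2 mRNA was quantified by TaqMan qRT-PCR, normalized to ACTB, GAPDH and POLR2A, with bidirectional fitting versus DMSO.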

[8] = read-out: succinate dehydrogenase complex iron sulfur subunit B (SDHB), SDHB (gene 6390); assay: LTEA_HepaRG_SDHB: Life Technologies and Expression Analysis (LTEA) Assay for succinate dehydrogenase complex iron sulfur subunit B (SDHB) using HepaRG (AID 2283528)
Method in brief: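 Readout is SDHB transcript level by qRT-PCR, normalised to three housekeeping genes and fitted bidirectionally against 0.5% DMSO vehicle. Human HepaRG cells were treated for 48 h at up to 100 uM.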

[9] = read-out: Signal transducer and activator of transcription 3 (Homo sapiens) (UniProt P40763); assay: LTEA_HepaRG_STAT3: Life Technologies and Expression Analysis (LTEA) Assay for Signal transducer and activator of transcription (STAT3) using HepaRG (AID 2283529)
Method in brief: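 Differentiated human HepaRG cells in serum-free induction medium were exposed in duplicate for 48 h to eight half-log concentrations up to 100 uM in 0.5% DMSO. STAT3 mRNA was quantified by TaqMan qRT-PCR, normalized to ACTB, GAPDH and POLR2A, and fitted bidirectionally against DMSO.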

[10] = read-out: solute carrier (SLCO1B1), SLCO1B1 (gene 10599); assay: LTEA_HepaRG_SLCO1B1: Life Technologies and Expression Analysis (LTEA) Assay for solute carrier (SLCO1B1) using HepaRG (AID 2283530)
Method in brief: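 HepaRG, serum-free induction medium, 48 h dosing, 8-pt half-log from 100 uM, 0.5% DMSO vehicle, duplicates. Readout: SLCO1B1 mRNA, qRT-PCR, ACTB/GAPDH/POLR2A normalization; up or down fit vs DMSO.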

Chain of Nuclear factor NF-kappa-B p105 subunit (Homo sapiens) (P19838 whole entry, looked up): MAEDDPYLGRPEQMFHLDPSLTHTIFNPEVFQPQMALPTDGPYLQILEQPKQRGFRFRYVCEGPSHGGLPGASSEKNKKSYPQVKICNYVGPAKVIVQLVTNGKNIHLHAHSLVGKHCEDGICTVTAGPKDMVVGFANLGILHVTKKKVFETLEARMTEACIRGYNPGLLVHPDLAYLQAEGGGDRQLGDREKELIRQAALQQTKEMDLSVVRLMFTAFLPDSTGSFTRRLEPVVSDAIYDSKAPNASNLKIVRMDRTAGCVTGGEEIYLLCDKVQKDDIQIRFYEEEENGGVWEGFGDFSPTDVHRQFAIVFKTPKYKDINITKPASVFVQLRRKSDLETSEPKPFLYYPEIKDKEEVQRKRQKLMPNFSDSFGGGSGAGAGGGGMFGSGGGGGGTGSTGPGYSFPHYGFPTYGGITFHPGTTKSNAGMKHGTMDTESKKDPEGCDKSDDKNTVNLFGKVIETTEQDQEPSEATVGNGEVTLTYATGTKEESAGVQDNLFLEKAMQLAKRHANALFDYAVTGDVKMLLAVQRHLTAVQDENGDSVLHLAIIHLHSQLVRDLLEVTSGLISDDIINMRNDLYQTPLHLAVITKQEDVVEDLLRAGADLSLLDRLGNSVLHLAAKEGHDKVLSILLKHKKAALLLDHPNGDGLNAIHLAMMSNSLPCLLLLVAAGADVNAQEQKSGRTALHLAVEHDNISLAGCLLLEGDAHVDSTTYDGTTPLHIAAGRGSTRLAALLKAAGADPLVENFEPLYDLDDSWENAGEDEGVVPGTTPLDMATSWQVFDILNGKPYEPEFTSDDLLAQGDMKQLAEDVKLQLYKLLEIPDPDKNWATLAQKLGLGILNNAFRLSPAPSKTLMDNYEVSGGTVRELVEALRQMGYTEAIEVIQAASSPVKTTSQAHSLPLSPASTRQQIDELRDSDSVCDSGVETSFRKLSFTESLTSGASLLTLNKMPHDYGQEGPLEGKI
Chain of Nuclear factor erythroid 2-related factor 2 (Homo sapiens) (Q16236 whole entry, looked up): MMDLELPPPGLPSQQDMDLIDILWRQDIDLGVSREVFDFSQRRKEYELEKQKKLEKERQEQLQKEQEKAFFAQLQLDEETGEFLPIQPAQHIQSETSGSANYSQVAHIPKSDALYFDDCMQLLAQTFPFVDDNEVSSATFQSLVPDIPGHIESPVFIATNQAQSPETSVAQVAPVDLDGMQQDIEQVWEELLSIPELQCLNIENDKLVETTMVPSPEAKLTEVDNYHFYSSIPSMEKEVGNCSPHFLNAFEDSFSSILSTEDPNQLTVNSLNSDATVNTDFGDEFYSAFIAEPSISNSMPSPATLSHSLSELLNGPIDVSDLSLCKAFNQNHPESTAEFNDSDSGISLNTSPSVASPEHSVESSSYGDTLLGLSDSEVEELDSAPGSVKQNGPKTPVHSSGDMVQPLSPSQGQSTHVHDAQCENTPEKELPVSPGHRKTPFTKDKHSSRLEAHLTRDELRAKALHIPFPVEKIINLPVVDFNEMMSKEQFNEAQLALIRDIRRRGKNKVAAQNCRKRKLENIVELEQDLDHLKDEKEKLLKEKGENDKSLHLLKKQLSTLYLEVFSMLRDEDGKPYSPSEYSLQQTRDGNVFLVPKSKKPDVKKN
Chain of Signal transducer and activator of transcription 3 (Homo sapiens) (P40763 whole entry, looked up): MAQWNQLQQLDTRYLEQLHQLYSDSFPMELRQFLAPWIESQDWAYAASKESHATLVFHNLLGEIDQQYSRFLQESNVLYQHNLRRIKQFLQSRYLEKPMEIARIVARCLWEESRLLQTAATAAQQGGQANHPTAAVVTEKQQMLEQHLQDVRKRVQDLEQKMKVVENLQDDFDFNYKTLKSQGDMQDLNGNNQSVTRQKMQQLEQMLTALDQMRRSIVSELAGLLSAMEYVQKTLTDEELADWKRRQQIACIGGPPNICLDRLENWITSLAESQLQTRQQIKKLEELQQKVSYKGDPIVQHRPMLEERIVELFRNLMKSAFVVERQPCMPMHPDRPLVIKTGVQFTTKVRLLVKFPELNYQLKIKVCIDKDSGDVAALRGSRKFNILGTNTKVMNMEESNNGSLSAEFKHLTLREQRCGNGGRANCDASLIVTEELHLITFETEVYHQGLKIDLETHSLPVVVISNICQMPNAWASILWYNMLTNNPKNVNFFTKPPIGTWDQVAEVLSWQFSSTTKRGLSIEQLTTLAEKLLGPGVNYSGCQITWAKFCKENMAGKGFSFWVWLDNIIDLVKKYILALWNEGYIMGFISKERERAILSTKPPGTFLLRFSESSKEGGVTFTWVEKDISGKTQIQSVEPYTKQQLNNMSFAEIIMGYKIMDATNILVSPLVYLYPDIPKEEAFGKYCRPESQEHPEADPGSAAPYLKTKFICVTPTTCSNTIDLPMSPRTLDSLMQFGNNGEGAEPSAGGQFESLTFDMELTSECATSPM

| SMILES | AC50 [1] | AC50 [2] | outcome [3] | AC50 [4] | AC50 [5] | outcome [6] | AC50 [7] | outcome [8] | outcome [9] | AC50 [10] | outcome [1] | outcome [2] | outcome [4] | outcome [7] | outcome [10] | outcome [5] | AC50 [9] | AC50 [3] | AC50 [8] |
| --- | --- | --- | --- | --- | --- | --- | --- | --- | --- | --- | --- | --- | --- | --- | --- | --- | --- | --- | --- |
| CCN(Cc1cccnc1)C(=O)c1cccc(Cl)c1[C@]1(C)C(=O)N(Cc2ccc(OC)cc2OC)c2ccc(Cl)cc21 | 26.5 µM (active) | 10.8 µM (active) | inactive | 21.7 µM (active) | 22.3 µM (active) | inactive | 16 µM (active) | inactive | inactive | 22.2 µM (active) | – | – | – | – | – | – | – | – | – |
| O=C(O)c1ccccc1C(=O)OCc1ccccc1 | – | – | inactive | – | 28.6 µM (active) | inactive | – | inactive | inactive | – | inactive | inactive | inactive | inactive | inactive | – | – | – | – |
| c1ccc2ccccc2c1 | – | – | inactive | – | – | inactive | – | inactive | inactive | – | inactive | inactive | inactive | inactive | inactive | inactive | – | – | – |
| O=C1c2ccccc2C(=O)N1CCc1noc(-c2ccc(CN3CCCCCC3)s2)n1 | – | – | inactive | – | – | inactive | – | inactive | inactive | – | inactive | inactive | inactive | inactive | inactive | inactive | – | – | – |
| CCCCCCCC[Si](OCC)(OCC)OCC | – | – | inactive | – | – | inactive | – | inactive | inactive | – | inactive | inactive | inactive | inactive | inactive | inactive | – | – | – |
| OCCO | – | – | inactive | – | – | inactive | – | inactive | inactive | – | inactive | inactive | inactive | inactive | inactive | inactive | – | – | – |
| Oc1ccc2ccccc2c1 | – | – | inactive | – | – | inactive | – | inactive | inactive | – | inactive | inactive | inactive | inactive | inactive | inactive | – | – | – |
| CN1C(=O)CC[C@H]1c1cccnc1 | – | – | inactive | – | – | inactive | – | inactive | inactive | – | inactive | inactive | inactive | inactive | inactive | inactive | – | – | – |
| CCCCCCCCCC(=O)O | – | – | inactive | – | – | inactive | – | inactive | inactive | – | inactive | inactive | inactive | inactive | inactive | inactive | – | – | – |
| CCCCCCCCOc1ccc(C(=O)c2ccccc2)c(O)c1 | – | – | inactive | – | – | inactive | – | inactive | inactive | – | inactive | inactive | inactive | inactive | inactive | inactive | – | – | – |
| c1ccc2n[nH]nc2c1 | – | – | inactive | – | – | inactive | – | inactive | inactive | – | inactive | inactive | inactive | inactive | inactive | inactive | – | – | – |
| Cc1ccc2oc(CN(Cc3ccccc3)C(=O)Nc3c(F)cc(F)cc3F)c(-c3ccc(Cl)cc3)c2c1 | – | – | inactive | 44.2 µM (active) | – | inactive | – | inactive | inactive | – | inactive | inactive | – | inactive | inactive | inactive | – | – | – |
| CO[C@H]1/C=C/O[C@@]2(C)Oc3c(C)c(O)c4c(O)c(c(/C=N/N5CCN(C)CC5)c(O)c4c3C2=O)NC(=O)/C(C)=C\C=C\[C@H](C)[C@H](O)[C@@H](C)[C@@H](O)[C@@H](C)[C@H](OC(C)=O)[C@@H]1C | – | – | inactive | – | – | inactive | – | inactive | – | – | inactive | inactive | inactive | inactive | inactive | inactive | 7.81 µM (active) | – | – |
| CCCCCCCCCCCO | – | – | inactive | – | – | inactive | – | inactive | inactive | – | inactive | inactive | inactive | inactive | inactive | inactive | – | – | – |
| CN(C[C@@H](CC[N+]12CCC(C3CCCCC3)(CC1)CC2)c1ccc(Cl)c(Cl)c1)C(=O)c1cc(C(F)(F)F)cc(C(F)(F)F)c1 | 89.7 µM (active) | 76.2 µM (active) | – | 22.4 µM (active) | 82.4 µM (active) | inactive | – | – | inactive | 33.9 µM (active) | – | – | – | inactive | – | – | – | 71.1 µM (active) | 68.8 µM (active) |
| O=C(O)Cc1cc(I)c(Oc2ccc(O)c(I)c2)c(I)c1 | 71.8 µM (active) | – | inactive | 78.8 µM (active) | 0.00367 µM (active) | inactive | 85.6 µM (active) | inactive | inactive | 82.7 µM (active) | – | inactive | – | – | – | – | – | – | – |
| COc1cc(C(=O)NC2CCN(C)CC2)ccc1Nc1ncc2c(n1)N(C1CCCC1)CC(F)(F)C(=O)N2C | 11.7 µM (active) | 11.9 µM (active) | – | 5.56 µM (active) | 22.2 µM (active) | inactive | 25.4 µM (active) | – | – | 7.47 µM (active) | – | – | – | – | – | – | 27.3 µM (active) | 12 µM (active) | 12.7 µM (active) |
| Clc1cc(Cl)c2c(c1)N=C1CCCCCN1C2 | – | – | inactive | – | 12.6 µM (active) | inactive | – | inactive | inactive | – | inactive | inactive | inactive | inactive | inactive | – | – | – | – |
